In PubChem BioAssay AID1159554 (Broad Institute, 2015) one finds activity change data, which are given here for 48 molecules.

About 2,100 (2.2%) of roughly 94,000 compounds were called active. No stated cut-off is given here; in the data, active means activity change below about -80%; inconclusive means no clear call, values can overlap the other calls; inactive means above that. The entries come from a sample that favours actives as a whole.

This test can be described thus: Dd2 malaria parasite growth inhibition – SYBR Green fluorescence, single dose replicates, primary screen (AID 1159554). The note with it: P. falciparum Dd2 growth, 72 h, at 10 µM, hits give low values.
As for `CCC(=O)N1CC2(CN(Cc3cccnc3)C2)c2c(n(C)c3cc(OC)ccc23)[C@@H]1CO`, the activity change was -20.9% (inactive).
With `CO[C@H]1CN(C)C(=O)c2cc(NC(=O)c3ccc4c(c3)OCO4)ccc2OC[C@@H](C)N(CCC(F)(F)F)C[C@H]1C` the figure was -12.7% (inactive).
To `O=C(C1CCCC1)N1[C@@H](CO)[C@@H](c2ccccc2)C12CN(Cc1ccc(F)cc1)C2` belongs -28% (inactive); to `COCCNC(=O)[C@@H]1[C@@H](CO)[C@@H]2Cn3c(ccc(-c4ccccc4F)c3=O)[C@@H]2N1C(=O)C1CC1`, 7.64% (inactive); to `C[C@@H]1CN([C@H](C)CO)C(=O)c2cccc(NC(=O)CCCCCC(=O)Nc3ccccc3N)c2O[C@H]1CN(C)Cc1ccc(Oc2ccccc2)cc1`, -91.8% (active).
With `CO[C@@H]1CN(C)C(=O)c2cc(NC(=O)Nc3ccc(F)cc3)ccc2OC[C@@H](C)NC[C@@H]1C`, the activity change was 13.3% (inactive).
As to `O=C(Nc1ccc(F)cc1)N[C@H]1C=C[C@@H](CC(=O)N2CCOCC2)O[C@H]1CO`, the activity change is -16.7% (inactive).
With `C[C@@H]1CN([C@@H](C)CO)S(=O)(=O)c2ccc(C#Cc3ccccc3)cc2O[C@@H]1CN(C)C(=O)C1CC1` the figure was -82.5% (active); with `C[C@@H]1CN([C@@H](C)CO)C(=O)c2cccc(NC(=O)Nc3cccc4ccccc34)c2O[C@H]1CN(C)S(=O)(=O)c1ccccc1`, -19.1% (inactive); with `CNC[C@@H]1OCCCC[C@H](C)Oc2ccc(NC(=O)Nc3ccccc3)cc2C(=O)N([C@H](C)CO)C[C@H]1C`, 31% (inactive).
To `C[C@@H]1CN([C@@H](C)CO)C(=O)c2cccc(NC(=O)CCCCCC(=O)Nc3ccccc3N)c2O[C@H]1CN(C)C(=O)Nc1cccc2ccccc12` belongs -86.4% (active).
To `Cc1ccc(S(=O)(=O)N(C)C[C@@H]2OCCCC[C@@H](C)Oc3ccc(NS(=O)(=O)c4ccccc4)cc3C(=O)N([C@H](C)CO)C[C@@H]2C)cc1` belongs -57.4% (inactive); to `COc1ccc(NC(=O)N(C)C[C@H]2OCCCC[C@H](C)Oc3ccc(NS(=O)(=O)c4ccc(Cl)cc4)cc3C(=O)N([C@@H](C)CO)C[C@H]2C)cc1`, -68.7% (inactive).
`CCS(=O)(=O)N1CC(=O)N2[C@H](CO)[C@@H](c3ccc(C#CC4CCCC4)cc3)[C@@H]2C1`: the activity change is -15.8% (inactive).
To `Cc1ccc(S(=O)(=O)Nc2ccc3c(c2)C(=O)N([C@H](C)CO)C[C@@H](C)[C@@H](CN(C)C)OCCCC[C@@H](C)O3)cc1` belongs -28.5% (inactive); to `O=C(C[C@H]1CC[C@H]2NC[C@@H](O)COC[C@@H]2O1)NCCN1CCCC1`, 9.89% (inactive).
To `CN1C(=O)c2cc(NC(=O)C3CCCC3)ccc2OC[C@H]2O[C@H](CC(=O)NCc3ccccc3F)CC[C@H]21` belongs -16.4% (inactive); to `C[C@H](CO)N1C[C@H](C)[C@@H](CN(C)S(C)(=O)=O)OCCCC[C@H](C)Oc2ccc(NC(=O)Nc3ccc(C(F)(F)F)cc3)cc2C1=O`, 30.4% (inactive); to `COc1ccc2c3c([nH]c2c1)[C@H](CO)N(Cc1nccs1)CC31CCN(Cc2ccncc2)CC1`, -85.5% (active).
To `COCC(=O)N1CCC2(CC1)CN(C(=O)Nc1ccccc1F)[C@@H](CO)c1c2c2ccc(OC)cc2n1C` belongs -32.4% (inactive); to `C[C@H](CO)N1C[C@H](C)[C@H](CN(C)Cc2ccc(C(=O)Nc3ccccc3N)cc2)Oc2c(NC(=O)Nc3ccccc3)cccc2C1=O`, -80.2% (active).
As to `C[C@@H]1CN([C@@H](C)CO)C(=O)c2c(c3ccccc3n2C)-c2ccccc2CO[C@@H]1CN(C)S(=O)(=O)c1cccs1`, the activity change is -57.7% (inactive).
To `COc1ccc(NC(=O)Nc2ccc3c(c2)C(=O)N([C@@H](C)CO)C[C@H](C)[C@@H](CN(C)C(=O)Nc2cccc4ccccc24)OCCCC[C@@H](C)O3)cc1` belongs -66% (inactive).
As to `O=C(NC[C@@H]1[C@H](c2ccccc2)[C@H](CO)N1CC1CCCC1)c1cccnc1`, the activity change is -5.05% (inactive).
With `O=C(C[C@H]1C[C@@H]2c3cc(NC(=O)C4CCC4)ccc3O[C@@H]2[C@H](CO)O1)NC1CCCCC1` the figure was 12% (inactive); with `Cc1ccc(S(=O)(=O)N[C@@H]2CC[C@@H](CC(=O)O)O[C@@H]2CO)cc1`, 10.2% (inactive).
With `C[C@H](CO)N1C[C@H](C)[C@@H](CN(C)CC2CC2)Oc2ccc(NC(=O)Nc3ccccc3)cc2CC1=O` the figure was -83.5% (active); with `COCC(=O)Nc1ccc2c(c1)C(=O)N(C)[C@@H]1CC[C@@H](CC(=O)NCc3cccc(F)c3)O[C@@H]1CO2`, 5.24% (inactive).
To `CC(C)NC(=O)Nc1ccc2c(c1)C(=O)N([C@@H](C)CO)C[C@H](C)[C@H](CN(C)S(=O)(=O)c1ccc(Cl)cc1)OCCCC[C@H](C)O2` belongs -79.5% (inactive).
For the molecule `CC(=O)N(C)C[C@@H]1Oc2cc(C#Cc3ccccc3F)ccc2S(=O)(=O)N([C@@H](C)CO)C[C@@H]1C`, the activity change is -36.8% (inactive).
To `C[C@H](O)C#Cc1ccc2c(c1)O[C@@H](CN(C)C(=O)C1CC1)[C@H](C)CN([C@H](C)CO)S2(=O)=O` belongs 2.01% (inactive).
To `CCCNC(=O)N1CC2(CCN(C(=O)C3CC3)CC2)c2c([nH]c3cc(OC)ccc23)[C@H]1CO` belongs -26.2% (inactive); to `COCC(=O)N1CCC2(CC1)CN(Cc1ccccc1Cl)[C@H](CO)c1c2c2ccc(OC)cc2n1C`, -60.4% (inactive); to `C[C@H]1CN([C@@H](C)CO)C(=O)c2cccc(NC(=O)CCCCCC(=O)Nc3ccccc3N)c2O[C@@H]1CN(C)CC1CCCCC1`, -83.5% (active).
In the case of `COc1ccc2c3c([nH]c2c1)[C@@H](CO)N(C(C)=O)CC31CN(C(=O)Nc2ccc(F)cc2)C1`, the activity change is -0.229% (inactive).
`CCCC(=O)N1CCC2(CC1)CN(C(=O)C1CCCCC1)[C@@H](CO)c1[nH]c3cc(OC)ccc3c12`: the activity change is -78% (inactive).
With `C[C@H]1CN([C@@H](C)CO)C(=O)c2c(c3ccccc3n2C)-c2ccccc2CO[C@@H]1CN(C)Cc1ccc2c(c1)OCCN2C` the figure was -31.4% (inactive); with `Cc1ccccc1S(=O)(=O)NCC[C@@H]1CC[C@H](NC(=O)C2CCCCC2)[C@@H](CO)O1`, 7.15% (inactive).
To `Cc1ccc(S(=O)(=O)N(C)C[C@@H]2OCCCC[C@@H](C)Oc3ccc(NC(=O)Nc4ccc(C(F)(F)F)cc4)cc3C(=O)N([C@@H](C)CO)C[C@@H]2C)cc1` belongs -86.1% (active); to `C/C=C/c1ccccc1[C@H]1[C@@H](C#N)N(c2nc(CC)cs2)[C@@H]1CO`, -82.9% (active); to `O=C(NCCN1CCCC1)[C@@H]1N[C@@H]2c3ccc(-c4ccccc4)c(=O)n3C[C@@H]2[C@H]1CO`, -12.1% (inactive).
Turning to `Cc1ccc(S(=O)(=O)N(C)C[C@H]2OCCCC[C@@H](C)Oc3ccc(NC(=O)Nc4ccc(F)cc4)cc3C(=O)N([C@@H](C)CO)C[C@H]2C)cc1`, the activity change is -68.1% (inactive).
To `C[C@H]1CN([C@@H](C)CO)C(=O)c2cccc(NS(=O)(=O)c3cccs3)c2O[C@H]1CN(C)Cc1ccc(C(=O)Nc2ccccc2N)cc1` belongs -87.1% (active).
To `O=C1CN(S(=O)(=O)c2ccccc2)C[C@H]2[C@H](c3ccc(C4=CCCC4)cc3)[C@@H](CO)N12` belongs 5.25% (inactive); to `COc1cccc(-c2ccc([C@@H]3[C@@H](CO)N(C(=O)c4ccccn4)[C@H]3C#N)cc2)c1`, -11.6% (inactive); to `CCCNC(=O)N1CC2(CCN(Cc3ccc(F)cc3)CC2)c2c([nH]c3cc(OC)ccc23)[C@@H]1CO`, -77.7% (inactive).
Take `Cc1noc(C)c1S(=O)(=O)Nc1ccc2c(c1)C(=O)N([C@@H](C)CO)C[C@@H](C)[C@H](CN(C)C(=O)Nc1cccc3ccccc13)O2`: the activity change is 16.8% (inactive).
With `CO[C@H]1CN(C)C(=O)c2cc(NC(=O)C3CC3)ccc2OC[C@H](C)N(CC2CCCC2)C[C@@H]1C` the figure was -38.7% (inactive).
